Results on 54 sequences are retold here after the supplement of paper PMC10338343.

For assay [1], the system named is MILI (PIWIL2) piRISC loaded with piRNA #1 (26 nt). Put plainly: pre-steady-state target cleavage rate (min^-1); guide: piRNA #1 5'p-UGAGGUAGUAGGUUGUAUAGUAUCCA; higher = faster piRNA-guided slicing of the target. Particulars: auxiliary factor: 500 nM mouse GTSF1. A digest of the protocol: (§1)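 The method was Cleave-'n-Seq, in which uncleaved targets from a transcribed, DNA-blocked target RNA library were sequenced after exposure to active affinity-purified piRISC carrying one synthetic guide, with or without GTSF1 partner protein. Reactions contained 0.1 nM library, 1 nM piRISC and, where present, 500 nM GTSF1 in HEPES–potassium acetate buffer at 33 °C for 0–8 or 0–960 min. Reads were normalised to depth and to weakly complementary targets, three trials were pooled, and k3 was capped at 0.0001 min^-1. The pre-steady-state cleavage rate came from a burst-and-steady-state fit.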

Assay [2] has as its system EfPiwi piRISC loaded with piRNA #1 (26 nt). Briefly: pre-steady-state target cleavage rate (min^-1); auxiliary factor: 500 nM Ephydatia muelleri Gtsf1; guide: piRNA #1 5'p-UGAGGUAGUAGGUUGUAUAGUAUCCA; MIWI and MILI are mouse PIWI proteins and EfPiwi is from a freshwater sponge; tags in brackets are library labels; higher = faster piRNA-guided slicing of the target. A digest of the protocol:
as §1

± gives the standard deviation.

Turning to GGAGACCAUACUUUACAACCUACUAGCUCA, the “pre-steady-state target cleavage rate” value in assay [1] was 0.0628 ± 0.015. For the sequence GGAGACCUAUGUAUACAUCCUACUACCACA, the “pre-steady-state target cleavage rate” value in assay [1] is 0.163 ± 0.017.

Take GGAGUGGAUACAAUAGAACCUACUACCUCA: the “pre-steady-state target cleavage rate” value in assay [1] is 0.163 ± 0.009. As to GGAGACCUAUCUAUAGUACCUACUACCUCA, in assay [1], the “pre-steady-state target cleavage rate” value is 0.092 ± 0.014. For the sequence GGAGACCUUACUAUACAAGGUACUACCUCA, the “pre-steady-state target cleavage rate” value in assay [1] was determined as 0.0785 ± 0.0094.

As to GGAGACCUAUGUAUCACAACCUACUACCUCA, the “pre-steady-state target cleavage rate” value in assay [1] was found to be 0.0102 ± 0.003. On the same count and under the same terms, the same measure for GGAGACCUAUGAAUACAACGUACUAGCUCA: 0.0036 ± 0.0035. In the case of GGAGACCUAUGAUGACAACCUACUACCUCA, the “pre-steady-state target cleavage rate” value in assay [1] stood at 0.00556 ± 0.0019. Turning to GGAGACCUAAGUAUACAACCAACUACCUCA, in assay [1], the “pre-steady-state target cleavage rate” value was determined as 0.00465 ± 0.0039. For GGAGACCUAUGUAUACAAGCUACUACCACA, in assay [1], the “pre-steady-state target cleavage rate” value amounted to 0.177 ± 0.017. For GGAGACCAUACUAUAGAACCUACUACCUGA, the “pre-steady-state target cleavage rate” value in assay [1] was 0.00906 ± 0.0046. GGAGACCUAUGAUAACAUCCUACUACCUCA: the “pre-steady-state target cleavage rate” value in assay [1] was 0.00447 ± 0.0023.

On to GGAGACCUAUGAUUACAACCUACUGACCUCA, for which the “pre-steady-state target cleavage rate” value in assay [1] stood at 0.00605 ± 0.0028. On to GGAGACCUAUGAUAUGUACCUAGUACCUCA, for which the “pre-steady-state target cleavage rate” value in assay [1] was below 0.0001. Regarding GGAGACCAUACUAUACAACCUACUUCCUCA, the “pre-steady-state target cleavage rate” value in assay [1] was 0.114 ± 0.018. GGAGACCUAUGAUAACAACCUACUACCUUA: the “pre-steady-state target cleavage rate” value in assay [1] was determined as 0.00415 ± 0.003.

Consider GGAGACCUAUGAUUACAACCUACUUACCUCA, for which, in assay [1], the “pre-steady-state target cleavage rate” value was determined as 0.0057 ± 0.0019.

On to GGAGACCUAUGAAUAGAACCUACUACCUCA, for which, in assay [1], the “pre-steady-state target cleavage rate” value is 0.00534 ± 0.0016. Still for that read-out and setting: the same measure for GGAGACCUAUGAUUACAACCUACUACCGUCA: 0.00492 ± 0.0022.

As to GGAGACCUAUGUAUACAACCUACUACAUCA, the “pre-steady-state target cleavage rate” value in assay [1] turned out to be 0.0269 ± 0.0059. Still for that read-out and setting: the same measure for GGAGACCUAACUUUACAACCUACUACCUGA: 0.0891 ± 0.041.

Take GGAGACCUAUGAAUACAACCUACAACCUCA: the “pre-steady-state target cleavage rate” value in assay [1] was found to be 0.0078 ± 0.0029. As for GGAGACCUAUGAAUACAACCUACUAUCCUCA, the “pre-steady-state target cleavage rate” value in assay [1] was determined as 0.00841 ± 0.0026. Still for that read-out and setting: in the case of GGAGUGGAUACUAUACAACCAACUACCACA it was 0.00424 ± 0.0025.

For the sequence GGAGACCAUACUGUACAACCUACUACCUCA, the “pre-steady-state target cleavage rate” value in assay [1] was 0.079 ± 0.012. Take GGAGACCUUACUAUACAACCAACUUCCUCA: the “pre-steady-state target cleavage rate” value in assay [1] stood at 0.00396 ± 0.0024. Take GGAGACCUAACUUUACUACCUACUACCUCA: the “pre-steady-state target cleavage rate” value in assay [1] is 0.0581 ± 0.013. Consider GGAGACCUUACUAUACAUCCUACAACCUCA, for which, in assay [1], the “pre-steady-state target cleavage rate” value is 0.214 ± 0.019. On to GGAGACCUAUGUUUACAACCUACUACCUCA, for which the “pre-steady-state target cleavage rate” value in assay [1] stood at 0.0117 ± 0.0031. Turning to GGAGACCUAUCUAUACAUCCUACUUCCUCA, in assay [1], the “pre-steady-state target cleavage rate” value turned out to be 0.107 ± 0.019. Take GGAGACCUAUGAUUACAUCCUACAACCUCA: the “pre-steady-state target cleavage rate” value in assay [1] was determined as 0.00871 ± 0.0027. Turning to GGAGACCAUACUAAACAACCUACUACGUCA, the “pre-steady-state target cleavage rate” value in assay [1] was 0.0881 ± 0.014. With GGAGACCUAACUAUACAAGGUACUACCUCA, in assay [1], the “pre-steady-state target cleavage rate” value was 0.0664 ± 0.012. With GGAGACCUAUCUAUACAACCUACUAGCUCA, the “pre-steady-state target cleavage rate” value in assay [1] came to 0.0827 ± 0.014. As to GGAGACCAAACUAUACAACCUACUACCUGA, the “pre-steady-state target cleavage rate” value in assay [1] came to 0.133 ± 0.045.

GGAGUGGAUACUUUACAACCUACAACCUCA: the “pre-steady-state target cleavage rate” value in assay [1] turned out to be 0.0647 ± 0.0091. Still for that read-out and setting: in the case of GGAGACCUUAGUUUACAACCUACUACCUCA it was 0.0381 ± 0.012; in that of GGAGACCUAACUAUAGAACCUACUACCUGA, 0.0124 ± 0.008. In the case of GGAGACCUUACUAUACAACCUACUUCGUCA, the “pre-steady-state target cleavage rate” value in assay [1] came out at 0.0614 ± 0.015. On the same count and under the same terms, in the case of GGAGACCUAUCAAUACAAGCUACUACCUCA it was 0.108 ± 0.013; in that of GGAGACCUAAGUAUACAACCUACUUCCUCA, 0.0285 ± 0.0069. As to GGAGACCUAUGAAAACAUCCUACUACCUCA, the “pre-steady-state target cleavage rate” value in assay [1] is 0.00361 ± 0.0024.

In the case of GGAGACCUUACUUUACUACCUACUACCUCA, in assay [1], the “pre-steady-state target cleavage rate” value came out at 0.0948 ± 0.01. For GGAGACCUUACUAUUCAACCUACUACGUCA, in assay [1], the “pre-steady-state target cleavage rate” value worked out at 0.0709 ± 0.0096.

As to GGAGACCUAUCUAUACAAUCUACUACCUCA, the “pre-steady-state target cleavage rate” value in assay [1] was 0.093 ± 0.0085. As to GGAGACCUAUGUAUACAUCCUUCUACCUCA, the “pre-steady-state target cleavage rate” value in assay [1] was 0.00859 ± 0.0018. With GGAGACCUUACUAAACAACCUACUUCCUCA, the “pre-steady-state target cleavage rate” value in assay [1] came out at 0.0656 ± 0.014.

For GGAGACCUUUCUAUACAACGUACUACCUCA, the “pre-steady-state target cleavage rate” value in assay [1] was 0.013 ± 0.003.

On to GGAGACCUAUGUAUACAACCUACGUACCUCA, for which, in assay [1], the “pre-steady-state target cleavage rate” value was 0.0295 ± 0.0083. For the sequence GGAGACGAUACAAUUCAACCUACUACCUCA, the “pre-steady-state target cleavage rate” value in assay [1] amounted to 0.147 ± 0.01. Consider GGAGACCUAUGAUAUGAAACCUACUACCUCA, for which the “pre-steady-state target cleavage rate” value in assay [1] was found to be 0.00314 ± 0.0026. Regarding GGAGACCUAUGAAUACAUCCUUCUACCUCA, in assay [1], the “pre-steady-state target cleavage rate” value is 0.00365 ± 0.0022. In the case of GGAGACCUAUGAUUAGCAACCUACUACCUCA, in assay [1], the “pre-steady-state target cleavage rate” value worked out at 0.00597 ± 0.0035. Take GGAGACGAUACUAUACAACCUGCUACCUCA: the results for the “pre-steady-state target cleavage rate” value in assay [1] and in assay [2] were 0.0677 ± 0.008 and 0.128 ± 0.046, respectively.
